These molecules were tested against T1, Aspartate--tRNA(Asp/Asn) ligase (Mycobacterium tuberculosis (strain ATCC 25618 / H37Rv)) (UniProt P9WFW3) (assay: Assay for Asp RNA synthetase-1 from Mycobacterium tuberculosis). Settings: 30 µM.
T1 sequence (whole entry): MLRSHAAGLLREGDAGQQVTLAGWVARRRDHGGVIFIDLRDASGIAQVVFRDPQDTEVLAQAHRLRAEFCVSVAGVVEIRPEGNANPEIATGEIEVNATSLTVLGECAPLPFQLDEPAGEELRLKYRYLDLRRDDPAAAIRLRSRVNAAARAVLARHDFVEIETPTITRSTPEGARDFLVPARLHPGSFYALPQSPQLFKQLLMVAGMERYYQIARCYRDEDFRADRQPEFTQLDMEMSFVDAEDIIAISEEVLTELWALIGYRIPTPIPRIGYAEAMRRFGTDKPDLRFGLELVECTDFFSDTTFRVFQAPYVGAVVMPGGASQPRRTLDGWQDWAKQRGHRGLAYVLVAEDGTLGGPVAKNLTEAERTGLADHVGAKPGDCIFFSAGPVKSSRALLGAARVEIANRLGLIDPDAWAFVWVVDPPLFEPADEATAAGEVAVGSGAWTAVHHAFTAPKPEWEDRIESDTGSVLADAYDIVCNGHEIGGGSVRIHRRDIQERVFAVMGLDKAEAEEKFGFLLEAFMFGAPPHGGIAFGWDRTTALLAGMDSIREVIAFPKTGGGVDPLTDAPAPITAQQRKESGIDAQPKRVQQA
Format: functional
Set-up: scale not given: direction of the effect not stated beside the values

Row | Compound | Percent Effect
1 | Nc1nccc(NCc2cc3n(n2)CCCN(C2CCCCC2)C3)n1 | -6%
2 | CCn1cc(Br)c(C(=O)NCc2cccnc2)n1 | 7.19%
3 | OC(COCc1ccccc1F)CN1CCc2c(ncn2C2CC2)C1 (stereo not given) | -6.48%
4 | CN(Cc1cccs1)C(=O)CN1CCCC1Cn1cncn1 (stereo not given) | 5.56%
5 | O=C(N1CCC(Nc2cccnn2)CC1)C1(c2ccc(F)cc2)CC1 | 4.44%
6 | CCOc1ccc(C(=O)NS(=O)(=O)c2cncc(Br)c2)cc1OC | -5.81%
7 | CSc1sc(NC(=O)Cc2c(C)nc(C)[nH]c2=O)nc1C | -2.08%
8 | CC(C)(C)c1ncc2c(n1)CN(C(=O)c1ccc(-c3nc[nH]n3)cc1)C2 | -2.37%
9 | Cc1ccc(CNCc2ccc(-n3nc(C)cc3C)nc2)cc1 | 1.23%
10 | COCCc1noc(CN(C)C(=O)c2cccc(N3CCCC3=O)c2)n1 | 3.06%
11 | COCC(=O)N(C)Cc1ccc(Cl)c(Cl)c1 | -3.56%
12 | CC(=O)N1CCCn2nc(CNS(=O)(=O)c3cc(C)cs3)cc2C1 | 1.67%
13 | O=C1CC(c2cccnc2)c2c(c(C(=O)O)cn2-c2ccccc2)N1 (stereo not given) | 4.82%
14 | COCc1nn(C(C)C)c2c1CCN(Cc1cccs1)C2 | -2.9%
15 | Cc1nc(C(C)C)sc1C(=O)NS(=O)(=O)c1ccc(C#N)cc1 | -3.09%
16 | CCC1=N[C@@]2(CC[C@@H]3CN(S(=O)(=O)CC(C)C)C[C@@H]32)C(=O)N1C | 0.189%
17 | O=C(Nc1nncs1)NC1CCOc2ccccc21 (stereo not given) | 5.22%
18 | CCOc1cccc(CNc2ccccc2C(=O)OC)c1O | -5.37%
19 | COc1cccc2c1OCC(C(=O)NC1CCN(S(C)(=O)=O)CC1)C2 (stereo not given) | -3.65%
20 | CCn1ncc2c1CCCC2NCc1cc(Cl)c(OC)c(OC)c1 (stereo not given) | -2.06%

Row | Compound | Percent Effect
21 | CCOCC(O)CN1CCN(C(=O)c2ccc(OC)cc2F)CC1 (stereo not given) | -10.1%
22 | Cc1cc(C)n(C2CN(CC(O)COc3ccc(F)cc3)C2)n1 (stereo not given) | -0.121%
23 | CCN(CC)C(=O)C(c1ccccc1)N1CCn2c(C)nnc2C1 (stereo not given) | -4.06%
24 | Cc1[nH]ccc1C(=O)Nc1cccc(CN2CCC(CO)CC2)c1 | -1.71%
25 | Cc1cc(NC(=O)CN2CCCC2c2noc(C3CC3)n2)no1 (stereo not given) | 0.92%
26 | CC(NC(=O)NCCCn1ccnc1)c1ccc2c(c1)CCC(=O)N2 (stereo not given) | -3.85%
27 | Cc1cccc(C(=O)N2CCCCC2c2ccc(CN(C)C)cc2)n1 (stereo not given) | -2.28%
28 | Cc1cc(-c2cnc(NC3CCCC3)nc2-c2ccoc2C)on1 | 3.94%
29 | CN(C)C[C@@H]1C[C@@H]2CN(C(=O)c3ccoc3)CC[C@@H]2N1CC1CC1 | 2.34%
30 | CCCC(C)(C)NC(=O)c1ccc(CC2CC(=O)NC2=O)cc1 (stereo not given) | -0.604%
31 | Cn1nccc1C1CCN(Cc2csc(-c3ncccn3)n2)CC1 | 5.92%
32 | CN1CCCC1c1ccc(C(=O)N2CCc3ccccc3C2)s1 (stereo not given) | -5.54%
33 | COCC1c2nnn(CC3CC3)c2CCN1C(=O)c1cccc(F)c1 (stereo not given) | -5.71%
34 | COc1ccc(Cl)cc1C(=O)N1CCOC2(CNCCOC2)C1 (stereo not given) | -0.926%
35 | COCCNC(=O)[C@H]1C[C@@H]2CCN(Cc3ccoc3)C[C@H]2O1 | 3.35%
36 | CCOCCN1CCn2c(C)nnc2C1 | 1.76%
37 | COCC(O)CNC(=O)c1coc(COc2ccc3sc(C)nc3c2)n1 (stereo not given) | 5.55%
38 | Cc1cnn(CC2CCCCN2CCCS(N)(=O)=O)c1 (stereo not given) | -8.36%
39 | Cc1nc(NC2CCCC2)cc(C2CCN2C(=O)c2cccnc2)n1 (stereo not given) | 2.75%
40 | Cc1cc(N2CCN(Cc3nccn3C)CC2)cc(C)n1 | 2.09%

These molecules were tested against Shiga toxin 2 (Escherichia coli O157:H7) (UniProt P09385+P09386) (assay: E. coli 0.157:H7 Shiga Toxin SOP - stx2 screening assay). Settings: 30 µM.
Format: functional
Set-up: scale not given: direction of the effect not stated beside the values

Row | Compound | Percent Effect
41 | Nc1nccc(NCc2cc3n(n2)CCCN(C2CCCCC2)C3)n1 | -9.53%
42 | CCn1cc(Br)c(C(=O)NCc2cccnc2)n1 | -69.5%
43 | OC(COCc1ccccc1F)CN1CCc2c(ncn2C2CC2)C1 (stereo not given) | -4.88%
44 | CN(Cc1cccs1)C(=O)CN1CCCC1Cn1cncn1 (stereo not given) | -62.3%
45 | O=C(N1CCC(Nc2cccnn2)CC1)C1(c2ccc(F)cc2)CC1 | -20.3%
46 | CCOc1ccc(C(=O)NS(=O)(=O)c2cncc(Br)c2)cc1OC | -12%
47 | CSc1sc(NC(=O)Cc2c(C)nc(C)[nH]c2=O)nc1C | -7.28%
48 | CC(C)(C)c1ncc2c(n1)CN(C(=O)c1ccc(-c3nc[nH]n3)cc1)C2 | -62.9%
49 | Cc1ccc(CNCc2ccc(-n3nc(C)cc3C)nc2)cc1 | 22.8%
50 | COCCc1noc(CN(C)C(=O)c2cccc(N3CCCC3=O)c2)n1 | 3.89%
51 | COCC(=O)N(C)Cc1ccc(Cl)c(Cl)c1 | 2.03%
52 | CC(=O)N1CCCn2nc(CNS(=O)(=O)c3cc(C)cs3)cc2C1 | 5.82%
53 | O=C1CC(c2cccnc2)c2c(c(C(=O)O)cn2-c2ccccc2)N1 (stereo not given) | -6.55%
54 | COCc1nn(C(C)C)c2c1CCN(Cc1cccs1)C2 | 18.3%
55 | Cc1nc(C(C)C)sc1C(=O)NS(=O)(=O)c1ccc(C#N)cc1 | 0.0303%
56 | CCC1=N[C@@]2(CC[C@@H]3CN(S(=O)(=O)CC(C)C)C[C@@H]32)C(=O)N1C | -1.16%
57 | O=C(Nc1nncs1)NC1CCOc2ccccc21 (stereo not given) | -45.8%
58 | CCOc1cccc(CNc2ccccc2C(=O)OC)c1O | -53.6%
59 | COc1cccc2c1OCC(C(=O)NC1CCN(S(C)(=O)=O)CC1)C2 (stereo not given) | 11.1%
60 | CCn1ncc2c1CCCC2NCc1cc(Cl)c(OC)c(OC)c1 (stereo not given) | 1.68%

Row | Compound | Percent Effect
61 | CCOCC(O)CN1CCN(C(=O)c2ccc(OC)cc2F)CC1 (stereo not given) | -5.15%
62 | Cc1cc(C)n(C2CN(CC(O)COc3ccc(F)cc3)C2)n1 (stereo not given) | 19.1%
63 | CCN(CC)C(=O)C(c1ccccc1)N1CCn2c(C)nnc2C1 (stereo not given) | 4.2%
64 | Cc1[nH]ccc1C(=O)Nc1cccc(CN2CCC(CO)CC2)c1 | -43.9%
65 | Cc1cc(NC(=O)CN2CCCC2c2noc(C3CC3)n2)no1 (stereo not given) | -26.9%
66 | CC(NC(=O)NCCCn1ccnc1)c1ccc2c(c1)CCC(=O)N2 (stereo not given) | -22.9%
67 | Cc1cccc(C(=O)N2CCCCC2c2ccc(CN(C)C)cc2)n1 (stereo not given) | 13.7%
68 | Cc1cc(-c2cnc(NC3CCCC3)nc2-c2ccoc2C)on1 | -25.8%
69 | CN(C)C[C@@H]1C[C@@H]2CN(C(=O)c3ccoc3)CC[C@@H]2N1CC1CC1 | 8.89%
70 | CCCC(C)(C)NC(=O)c1ccc(CC2CC(=O)NC2=O)cc1 (stereo not given) | -9.64%
71 | Cn1nccc1C1CCN(Cc2csc(-c3ncccn3)n2)CC1 | -10.6%
72 | CN1CCCC1c1ccc(C(=O)N2CCc3ccccc3C2)s1 (stereo not given) | -38.1%
73 | COCC1c2nnn(CC3CC3)c2CCN1C(=O)c1cccc(F)c1 (stereo not given) | 7.97%
74 | COc1ccc(Cl)cc1C(=O)N1CCOC2(CNCCOC2)C1 (stereo not given) | 11.2%
75 | COCCNC(=O)[C@H]1C[C@@H]2CCN(Cc3ccoc3)C[C@H]2O1 | -3.8%
76 | CCOCCN1CCn2c(C)nnc2C1 | -30.6%
77 | COCC(O)CNC(=O)c1coc(COc2ccc3sc(C)nc3c2)n1 (stereo not given) | -20%
78 | Cc1cnn(CC2CCCCN2CCCS(N)(=O)=O)c1 (stereo not given) | -56.9%
79 | Cc1nc(NC2CCCC2)cc(C2CCN2C(=O)c2cccnc2)n1 (stereo not given) | 2.33%
80 | Cc1cc(N2CCN(Cc3nccn3C)CC2)cc(C)n1 | -75.9%
